Source: PubChem
CD40 NFkB inh: inhibitors of CD40-induced NF-kB signaling, primary screen, BL2 cells, luciferase reporter, single point. CD40L-induced, 4 h. inhibition, % at 10 µM. 83,000 compounds, 0.94% hits;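 active = mean inhibition of at least 50% with a set share of replicates also reaching that level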
Each line names hits and unclear results; the compound was inactive in the other large screens; [ ] = dose if it differs, or a comment. This is one part of a sample in which hits are shown more often than they occur.

O=C(O)CCCCCN1C(=O)/C(=C/c2cn(-c3ccccc3)nc2-c2cccs2)SC1=S	none
O=c1[nH]cnc2cc(Cl)ccc12	none
Nc1nc(-c2ccc(S(=O)(=O)N3CCCCC3)cc2)cs1	none
O=S(=O)(c1cccc2cnccc12)N1CCNCC1	CD40 NFkB inh 53.4[25 µM]
Cc1nn2c(NCc3cccnc3)c3c(nc2c1-c1ccccc1)CCC3	none
CC1CCCC=CC2CC(OC(=O)CN(C)C)CC2C(O)C=CC(=O)O1 (centres undefined)	CD40 NFkB inh 83.3
COc1ccc(NC(=O)Nc2ccc3c(c2)C(=O)N([C@@H](C)CO)C[C@H](C)[C@@H](CN(C)S(=O)(=O)c2ccc(OC)cc2)O3)cc1	none
O=C(C1CC(=O)N(c2ccc3c(c2)OCCO3)C1)N1CCN(c2ccccc2)CC1 (centres undefined)	none
Cc1ccc(-c2ccc(C3[C@@H]4CN(Cc5cccc(F)c5)C[C@H]3N4)cc2)cc1 (some centres undefined)	CD40 NFkB inh 61.9
Cc1cccnc1Nc1ncnc(N)c1[N+](=O)[O-]	none
N#C[C@@H]1[C@H](c2ccc(C#Cc3cccc(F)c3)cc2)[C@@H](CO)N1C(=O)C1CCC1	CD40 NFkB inh 99.3
CC1CCN(C(=O)COC(=O)Cn2cnc3c2c(=O)n(C)c(=O)n3C)CC1	none
CC1(C)CC(=O)C(C(=O)/C=C/c2ccco2)C(=O)C1	none
COCC#Cc1ccc([C@H]2[C@H]3CN(C(=O)C4CCCCC4)CC(=O)N3[C@H]2CO)cc1	none
CCOC(=O)c1cc(-c2cccs2)[nH]n1	none
O=C(C1CCCC1)N1CC(=O)N2[C@H](CO)[C@@H](c3ccc(C#CCc4ccccc4)cc3)[C@@H]2C1	none
O=C(Nc1ccccc1F)N1CCCCN2[C@H](CO)[C@@H](c3ccc(C#Cc4cccnc4)cc3)[C@@H]2C1	none
COc1ccc2c3c([nH]c2c1)[C@H](CO)N(Cc1ccc(Cl)cc1)CC31CN(S(C)(=O)=O)C1	none
CC(=O)C1CCC2C3CCC4CC(OC(=O)CCC(=O)O)CCC4(C)C3C(=O)CC12C (centres undefined)	none
O=C(CCC1CCCCC1)Nc1c2c(nn1-c1ccc(F)cc1)CS(=O)C2 (centres undefined)	none
c1ccc(-c2nccc(-c3ccco3)n2)nc1	none
N#C[C@H]1[C@H](c2ccc(C#Cc3ccc(F)cc3)cc2)[C@H](CO)N1C(=O)C1CC1	none
Cc1cc(C(=O)COC(=O)c2ccc3c(c2)OCO3)c(C)n1Cc1cccs1	none
Cc1ccc(OCCCCn2cnc3ccccc32)cc1	none
CCS(=O)(=O)N1[C@H](C#N)[C@@H](c2ccc(C#Cc3ccccc3F)cc2)[C@H]1CO	none
COc1ccc(OCCOC(=O)c2cccs2)cc1	none
CSc1ccc2c(c1)N(CCC1CCCCN1C)c1ccccc1S2 (centres undefined)	CD40 NFkB inh 74
C[C@H](CO)N1C[C@H](C)[C@@H](CN(C)Cc2ccc(Cl)c(Cl)c2)OCCCC[C@H](C)Oc2ccc(NS(=O)(=O)c3cccs3)cc2C1=O	CD40 NFkB inh 51[25 µM]
CCOc1ccc(OCCC(=O)OCC(=O)NCCc2ccc(S(N)(=O)=O)cc2)cc1	none
CCN(Cc1ccccc1)S(=O)(=O)c1ccc(C(=O)N(CCCN(C)C)c2nc3cc(OC)ccc3s2)cc1	CD40 NFkB inh 51.9
O=C(Oc1cccc2cccnc12)c1ccc2c(c1)OCCO2	none
CCC(=O)NC(c1ccccc1OC)c1ccc2cccnc2c1O (centres undefined)	CD40 NFkB inh 88
CCn1nc(C)c(NC(=O)c2ccc(Cl)cc2)c1C	none
CSc1nsc(SC)c1C(=O)O	none
Cc1noc(C)c1S(=O)(=O)Nc1ccc2c(c1)CC(=O)N([C@@H](C)CO)C[C@@H](C)[C@@H](CN(C)Cc1ccccc1)O2	none
O=C(Cc1ccccc1)N1CC[C@@H]2[C@@H](CO)Nc3ccc(C#Cc4cccc(F)c4)cc3[C@@H]21	none
N#C[C@@H]1[C@@H](c2ccccc2)[C@@H](CO)N1C(=O)Cc1ccccn1	none
O=S(=O)(c1cccc(-c2cn3ccccc3n2)c1)N1CCCCC1	none
CC(C)OCCCNC(=O)Cc1ccc(Br)cc1	none
O=C(Cc1ccccc1)N1CC[C@@H]2[C@H]1c1cc(-c3cccc(F)c3)ccc1N[C@@H]2CO	CD40 NFkB inh 70[25 µM]
O=C(Nc1ccccc1)N1CCCCN2[C@H](CO)[C@H](c3ccc(Br)cc3)[C@H]2C1	none
OCC[n+]1ccc(/C=C/c2c[nH]c3ccccc23)cc1	none
Cc1ccc(OCCn2cnc3c(N)ncnc32)cc1	CD40 NFkB inh 84
C[C@H](CO)N1C[C@H](C)[C@@H](CN(C)C(=O)C2CCOCC2)Oc2ncc(C#CCc3ccccc3)cc2C1=O	none
COc1ccc(C(=O)Nc2ccc3c(c2)OCCO3)c(OC)c1	none
COc1cccc(N2CCN(C(=O)c3cccnc3)CC2)c1	none
COc1ccc(NC(=O)N2C[C@@H]3N[C@H](C2)C3c2ccc(-c3cncnc3)cc2)cc1 (some centres undefined)	none
COc1ccccc1-c1ccc([C@H]2[C@@H](CO)N(C(=O)C3CCC3)[C@H]2C#N)cc1	none
CCc1nnc(NC(=O)C2Cc3ccccc3CN2S(=O)(=O)CC)s1 (centres undefined)	none
c1ccc(CCSc2nccn2-c2ccccc2)cc1	CD40 NFkB inh active
Cc1nc2sccn2c(=O)c1CCN1CCC(=C(c2ccc(F)cc2)c2ccc(F)cc2)CC1	CD40 NFkB inh 27
O=C1C=CC(=O)N1Cc1cccnc1	none
CCC(c1nc2ccccc2c(=O)n1CCN1CCOCC1)N1C(=O)c2ccccc2C1=O (centres undefined)	none
CN(C)CCCN1c2ccccc2Sc2ccc(Cl)cc21	none
N#C[C@@H]1[C@@H](c2ccc(C#CC3CCCC3)cc2)[C@H](CO)N1C(=O)Nc1ccc(F)cc1	none
CC1CC(=O)N(CC(=O)Nc2ccc3c(c2)OCCO3)c2ccccc2S1 (centres undefined)	none
CCCn1c(NC(=O)c2cccc(S(=O)(=O)N3CCCC3)c2)nc2ccccc21	CD40 NFkB inh 90
COc1cc(-c2cc(=O)c3c(C)cc(O)cc3o2)cc(OC)c1OC	none
Cc1ccc2c(CC(=O)Nc3sccc3C(N)=O)coc2c1	none
S=C(NNC(=S)Nc1ccc(Cl)cc1)NNc1ccccc1	none
COc1cc2cc(C(=O)Nc3ccc4c(c3)OCCO4)[nH]c2cc1OC	CD40 NFkB inh 60.2
CCCC(=O)O[C@]1(C(=O)CCl)[C@@H](C)C[C@H]2[C@@H]3CCC4=CC(=O)C=C[C@]4(C)[C@@]3(F)C(=O)C[C@@]21C	none
O=C(CC12CC3CC(CC(C3)C1)C2)N1CCOCC1	none
CCOC(=O)c1c(-c2ccc(C)o2)csc1N	none
COc1cccc(-c2ccc(C3[C@@H]4CN(C(=O)C5CCC5)C[C@H]3N4)cc2)c1 (some centres undefined)	none
COc1cc(C(=O)CCN2CCC(c3ccccc3)C2)cc(OC)c1OC (centres undefined)	CD40 NFkB inh 44.7
COc1ccc(NC(=O)Nc2ccc3c(c2)C(=O)N([C@@H](C)CO)C[C@@H](C)[C@@H](CN(C)Cc2ccc(C(F)(F)F)cc2)OCCCC[C@@H](C)O3)cc1	none
O=C(CCn1nnc2ccccc2c1=O)NCC1CCC(C(=O)O)CC1 (centres undefined)	none
COCC#Cc1ccc([C@H]2[C@H]3CN(C(=O)C4CCCC4)CC(=O)N3[C@H]2CO)cc1	none
CCN(CC)S(=O)(=O)c1cccc(C(=O)N/N=C2\CC(=O)CC(C)(C)C2)c1	none
COc1ccccc1NC(=O)Oc1cccc(OC(=O)c2ccccc2)c1	none
